This note sets out measurements from PubChem BioAssay (Tox21).

SMILES strings stand for the structures. The source made the active and inactive calls. Entries that show only a call come without a potency. Calls follow the shape of the dose curve; as a rule, active = well fitted curve in the direction sought with a large enough effect in the repeat runs; inconclusive = weak or mixed curves; inactive = flat fitted curve, though single readings scatter.

The assay can be described thus: qHTS assay to test for compound auto fluorescence at 460 nm (blue) in HEK293 cells (AID 720678). To be noted: blue autofluorescence 405/460 nm; series mostly up to 91.3 µM. The source says: National Center for Advancing Translational Sciences [NCATS]
NIH Chemical Genomics Center [NCGC]
U.S. Environmental Protection Agency [EPA]
National Institutes of Environmental Health Sciences [NIEHS]
National Toxicology Program [NTP]
U.S. Food and Drug Administration [FDA]
Compound auto fluorescence often interferes with screening of the compound library against various biological targets and signaling pathways. Some of these compounds may have fluorophoric properties. Such properties may interfere with the assay outputs resulting in false positives and/or negatives. To decrease such complications and ensure the compound activities are relevant in terms of biological response, the Tox21 10K compound library was screened for auto fluorescence.
From the fluorophores used as reporter signals in our screening assays, the auto fluorescence equivalencies of compounds against three fluorophores have been evaluated: Triamterene, Fluorescein and Rose Bengal sodium for blue, green and red fluorescence, respectively. The fluorescence intensities were measured using Excitation/Emission wavelengths at 405/460nm, 485/535nm and 540/590nm for blue, green and red labels, respectively. This assay includes the blue fluorescence data.
Tox21 Assay Protocol Summary:
2,000 HEK293 cells in 5 uL of culture medium containing 10% dialyzed FBS per well were dispensed into black wall/clear bottom 1536-well plates using a Multidrop Combi Dispenser (Thermo Scientific). The assay plates were incubated for 4-5 hr at 37C to allow cell attachment to the well bottom, followed by the transfer of 23 nL compound or DMSO vehicle by a pintool work station (Kalypsys, San Diego, CA). After the assay plates were incubated overnight at 37C and 5% CO2, fluorescence intensities in the assay plates were measured by an Envision (PerkinElmer, Shelton, CT) plate reader using three labels for measuring blue, green and red fluorescence at […] 460, 535 and 590nm respectively.
For orientation: Quantitative high-throughput screening tests each substance at several concentrations.
As for `COc1ccc(COC(C)=O)cc1`, the Potency entry is “inactive”.
As to `CCCCCCCCCCCC[N+](C)(C)C`, the Potency entry is “inactive”.
With `Cc1ccnc2c1NC(=O)c1cccnc1N2C1CC1`, the Potency entry is “inactive”.
In the case of `CC1COc2c(N3CCN(C)CC3)c(F)cc3c(=O)c(C(=O)O)cn1c23` (stereo not given), the Potency result was “inactive”.
Turning to `NC(N)=NC(=O)Cc1c(Cl)cccc1Cl`, the Potency result was “inactive”.
As for `CCCCC(CC)COC(=O)CC(C(=O)OCC(CC)CCCC)S(=O)(=O)O` (stereo not given), the Potency result is “inactive”.
To `CC(C)CCOCc1ccccc1` belongs “inactive”; to `O=C1OC2(c3ccc(O)cc3Oc3cc(O)ccc32)c2ccccc21`, “inactive”; to `O=Nc1ccc(Nc2ccccc2)cc1`, “inactive”.
On to `Cc1cccc([N+](=O)[O-])c1C(=O)O`, for which the Potency entry was “inactive”.
Take `COC(=O)[C@H]1[C@H]2C[C@@H]3c4[nH]c5cc(OC)ccc5c4CCN3C[C@H]2C[C@@H](OC(=O)c2cc(OC)c(OC)c(OC)c2)[C@@H]1OC`: the Potency result is “inactive”.
As to `Cc1c(O)cccc1C(=O)N[C@@H](CSc1ccccc1)[C@H](O)CN1C[C@H]2CCCC[C@H]2C[C@H]1C(=O)NC(C)(C)C`, the Potency entry was “inactive”.
Turning to `CC[C@@H](N)CO`, the Potency entry was “inactive”.
Consider `COc1ccc(CCN(C)CCCC(C#N)(c2ccc(OC)c(OC)c2)C(C)C)cc1OC` (stereo not given), for which the Potency entry is “inactive”.
Regarding `COC(=O)c1cccc(C(=O)OC)c1`, the Potency result is “inactive”.
Consider `CC(=O)OCC1=C(C(=O)O)N2C(=O)[C@@H](NC(=O)Cc3cccs3)[C@H]2SC1`, for which the Potency entry was “inactive”.
Turning to `CCC(CO)(CO)COCC(CC)(CO)CO`, the Potency entry was “inactive”.
Turning to `COc1cc(C(=S)N2CCOCC2)ccc1O`, the Potency entry was “inactive”.
Then `Oc1c(Cl)cc(Cl)c(Cl)c1Cc1c(O)c(Cl)cc(Cl)c1Cl`, with “inactive”; and `CCN(CC)C(=S)SSC(=S)N(CC)CC`, with “inactive”.
Take `O=C(Nc1ccccc1SSc1ccccc1NC(=O)c1ccccc1)c1ccccc1`: the Potency result is “inactive”.
On to `CNCCC(Oc1ccc(C(F)(F)F)cc1)c1ccccc1` (stereo not given), for which the Potency entry was “inactive”.
As for `CCCOC(=O)c1cc(O)c(O)c(O)c1`, the Potency entry was “inactive”.
Turning to `COC(=O)/C=C/c1ccccc1`, the Potency result was “inactive”.
For `CC(COc1ccccc1)N(CCCl)Cc1ccccc1` (stereo not given), the Potency result is “inactive”.
Take `Nc1nc(=S)c2[nH]cnc2[nH]1`: the Potency result is “inactive”.
Consider `CCC(=O)/C=C/C1C(C)=CCCC1(C)C` (stereo not given), for which the Potency entry was “inactive”.
`CCN(CC)CCOc1ccc(/C(=C(\Cl)c2ccccc2)c2ccccc2)cc1`: the Potency entry is “inactive”.
As to `CC(N)=O`, the Potency result is “inactive”.
To `O=C(Cl)c1cccc(C(=O)Cl)c1` belongs “inactive”; to `Cc1cc(OCCOCC[N+](C)(C)Cc2ccccc2)ccc1C(C)(C)CC(C)(C)C`, “inactive”; to `O=C1Nc2ccccc2C1(c1ccc(O)cc1)c1ccc(O)cc1`, “inactive”.
To `CCOC(=O)C(C)C(C)=O` (stereo not given) belongs “inactive”.
With `CCCN[C@H]1CCc2nc(N)sc2C1`, the Potency result was “inactive”.
As for `Nc1nc2ccccc2[nH]1`, the Potency entry was “inactive”.
Take `OCCN1CCNCC1`: the Potency result is “inactive”.
Consider `CN(C)c1ccc2nc3ccc(=[N+](C)C)cc-3sc2c1`, for which the Potency entry is “inactive”.
For `Cc1cccc(O)c1C`, the Potency entry is “inactive”.
For the molecule `O=C1CC2(CCCC2)CC(=O)N1CCCCN1CCN(c2ncccn2)CC1`, the Potency result is “inactive”.
Regarding `c1ccc2n[nH]nc2c1`, the Potency result is “inactive”.
